Among the data in PubChem BioAssay (NCI) are growth values, retold here.

Compounds without any hit were thinned out: in the full panel of roughly 83,000, 20% have a hit.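 Interpretation: 100, growth as untreated; towards 0, rising growth inhibition; 0, no net growth; 0 to -100, cell death. Compounds scoring below 10 were considered active.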 The source made the active and inactive calls.

This experiment concerns SR leukemia. The experiment is described as follows: NCI-60 one-dose screen, 48 h (100 = growth as untreated, 0 = no growth, -100 = all killed). The following applies: 10 µM. The protocol:
Growth inhibition of the SR human tumor cell line is measured as a screen for anti-cancer activity. Cells are grown in 96 well plates and exposed to the test compound for 48 hours. Compounds are tested at a single concentration, which is 10^-5 M for most compounds. The reported endpoint is percent growth (GI% or GIPRCNT), where numbers from 0 - 100% represent growth inhibition, and numbers from -100% - 0 represent cell death. For example, a value of 40 represents 60% growth inhibition. A value of 0 means no net growth occurred over the course of the experiment. A value of -40 indicates 40% of cells at the beginning of the experiment died by the end of the experiment. A value of -100 means all cells are dead at the end of the experiment.
NCI-60 Human Tumor Cell Lines Screen was performed using the standard one-dose NCI protocol, which is described in more detail at https://dtp.cancer.gov/discovery_development/nci-60/default.htm.
Compounds with GIPRCNT values below 10 were considered active. Activity score was based on GIPRCNT using the following formula: […]
Score is 0 for GIPRCNT values of 100 or above, 50 for GIPRCNT values of 0, and 100 for GIPRCNT values of -100.
In the case of `NS(=O)(=O)c1ccc(N2N=C(c3ccccc3)CCC2=O)cc1`, the growth was 66.5% (inactive).
In the case of `C[C@]12CCC3c4ccc(O)cc4C[C@@H](CCCCCCCCCS(=O)CCCC(F)(F)C(F)(F)F)C3C1CC[C@@H]2O` (stereo not given in full), the growth was 44.6% (inactive).
For `C/C(=C/CCC(C)[C@@H]1CC[C@]2(C)C3=C(CC[C@@]12C)[C@@]1(C)CCC(=O)C(C)(C)[C@@H]1CC3)C(=O)O` (stereo not given in full), the growth was -27.8% (active).
The value for `C=CCN(CC=C)C(=O)[C@H](CC)[C@@H]1CC[C@@H](C)[C@@H]([C@H](C)[C@@H](O)[C@@H](C)C(=O)[C@H](CC)C2O[C@]3(C=C[C@@H](O)[C@]4(CC[C@@](C)([C@H]5CC[C@](O)(CC)[C@H](C)O5)O4)O3)[C@H](C)C[C@@H]2C)O1` (stereo not given in full) was 36.9% (inactive).
Consider `Cc1cc(C(C#N)c2ccc(Cl)cc2)c(Cl)cc1NC(=O)c1cc(I)cc(I)c1O` (stereo not given), for which the growth is 27.6% (inactive).
For the compound `N#CC1=CC2CN(Cc3ccccc3)C1C1C(=O)N(c3ccccc3)C(=O)C21` (stereo not given), the growth is 93.4% (inactive).
The value for `S=c1cnc2ccccc2[nH]1` was 103% (inactive); that for `O=C(Nc1nc(-c2ccccc2)nc2c1sc(=S)n2-c1ccccc1)C(F)(F)F` was 89.8% (inactive).
Under `Cc1ccc(NC(=S)NNC(=S)Nc2ccc(C)cc2)cc1` stands 27.4% (inactive); under `COc1ccc(C(c2ccc(OCCN(C)C)cc2)c2cc3ccccc3c3ccccc23)cc1` (stereo not given), -30.6% (active); under `COc1cc2c(Nc3ccc(-c4ccc(N)cc4)cc3)ncnc2c(OC)c1OC`, 31.8% (inactive).
Under `Cc1cn(-c2cccc(NC(=O)c3ccc(C)c(Nc4nccc(-c5cccnc5)n4)c3)c2)cn1` stands 1.26% (active).
Regarding `Clc1nc2ccc(Br)cc2cc1-c1nc2ccccc2[nH]1`, the growth was 92.3% (inactive).
With `NNC(=O)Oc1c(Cl)cc(Cl)cc1[N+](=O)[O-]`, the growth is 87.5% (inactive).
For the compound `CCN(CC)CCOc1ccc2c(c1O)C(=O)c1ccccc1C2=O`, the growth is 63.5% (inactive).
Regarding `COc1ccc(-c2cc(-c3ccccc3)nc(SCCCCCCC(=O)NO)n2)cc1`, the growth is 21.1% (inactive).
As for `CS(=O)(=O)c1nccc(-c2c(-c3cccc(OCCc4ccccc4)c3)nc3sccn23)n1`, the growth was 85.8% (inactive).
Consider `CCCCCOC(=O)Nc1nc(=O)n(C2O[C@H](C)[C@@H](O)[C@H]2O)cc1F` (stereo not given in full), for which the growth was 101% (inactive).
In the case of `O=C1/C=C/[C@@H](O)[C@@H]2C[C@@H](O)C[C@H]2/C=C/CCC[C@H](CCc2ccc(C(F)(F)F)cc2)O1`, the growth was 1.16% (active).
Turning to `N#Cc1c(-c2ccc(Cl)cc2)n(O)c2ccccc12`, the growth is 9.6% (active).
Take `CNC(=O)c1cn(C2CC2)c2cc(N3CCN(C(=O)c4cc(OC)c(OC)c(OC)c4)CC3)c(F)cc2c1=O`: the growth is 92.2% (inactive).
`COc1cc(-c2nn(-c3cccc(NC(=O)CCN4CCN(Cc5ccccc5)CC4)c3)cc2-c2ccncc2)ccc1Cl`: the growth is -28.5% (active).
Consider `CCNCC(=O)Nc1ccc(C(=O)OCC)cc1`, for which the growth is 82.3% (inactive).
For `O=C(Nc1cc([N+](=O)[O-])c2[nH]c(=O)c3ccccc3c2c1)C(F)(F)F`, the growth was 52.3% (inactive).
Under `CCn1c(SC/C(=N/O)c2ccccc2)nnc1-c1ccccc1` stands 94.8% (inactive).
Turning to `CCN1CC(CCN2CCOCC2)C(C(c2ccccc2)c2ccccc2)C1=O` (stereo not given), the growth is 94% (inactive).
The value for `COc1cc2c(cc1NC(=O)C(F)(F)F)-c1ccc(NC(=O)C(F)(F)F)cc1C2` was 107% (inactive).
In the case of `C[C@@H](O)[C@H]1C(=O)N2C(C(=O)O)=C(SC3CN[C@H](C(=O)N(C)C)C3)[C@H](C)[C@H]12` (stereo not given in full), the growth was 123% (inactive).
Under `O=C(COc1cccc(/C=C2\CSc3ccccc3C2=O)c1)c1ccc(Cl)cc1` stands -60.7% (active).
The value for `CC(C)C1=C(O)C2=C(C(=O)C1=O)[C@@]1(C)CCCC(C)(C)[C@@H]1CC2` was 48% (inactive).
Turning to `c1cnc2[nH]cc(-c3nc(-c4ccsc4)cs3)c2c1`, the growth is 87.7% (inactive).
Consider `COc1cc(C)ccc1Oc1nc(Nc2ccc(N3CCOCC3)cc2)ncc1NC(=O)Nc1cc(C(F)(F)F)cc(C(F)(F)F)c1`, for which the growth was 28.3% (inactive).
Turning to `O=C(CCl)Nc1ccc(Cc2ccc(NC(=O)CCl)cc2)cc1`, the growth was 5.61% (active).
For `CCC(C)[C@H](NC(C)=O)C(=O)N[C@@H](CCCNC(=N)N)C(=O)N[C@@H](CCCCN)C(=O)N[C@@H](CC1CCC(O)CC1)C(=O)NC(C(=O)N[C@@H](CCSC)C(=O)N[C@@H](CCCNC(=N)N)C(=O)N[C@@]1(C)CCC/C=C\CCC[C@@](C)(C(=O)NC(C(=O)N[C@@H](CCC(=O)O)C(=O)N[C@@H](CC(C)C)C(=O)N[C@H](C(=O)N[C@@H](CCC(=O)O)C(N)=O)C(C)C)[C@@H](C)O)NC(=O)[C@H](CCC(N)=O)NC(=O)[C@H](CC(C)C)NC(=O)[C@H](CC(C)C)NC1=O)[C@@H](C)O` (stereo not given in full), the growth is 98.5% (inactive).
Regarding `COc1nc2c(c(=O)n1C)CN(c1ccccc1)C(=O)C(C)N2` (stereo not given), the growth is 93.6% (inactive).
For `COc1cc(C2C(C#N)=C(N)Oc3cc(O)ccc32)cc(OC)c1OC` (stereo not given), the growth is 11.4% (inactive).
For `O=C1NC(=O)c2c(CCCSc3nc4ccccc4c(=O)n3CCc3ccccc3)cccc21`, the growth was 66.6% (inactive).
Under `O=C(CC(CC(=O)c1ccccc1)c1ccccc1O)c1ccccc1` stands 92.9% (inactive).
The value for `S=C(SSC(=S)N(c1ccccc1)c1ccccc1)N(c1ccccc1)c1ccccc1` was 92.6% (inactive); that for `N#CC1=C(N)Oc2cc(N)ccc2C1c1cccnc1` (stereo not given) was 70.6% (inactive).
